The list is not random: actives were taken first. Their share in the collection is about 14%.
Pf growth 48h – inhibits P. falciparum growth in the first generation, 48 h; 5.9% of 310,000 active; P. falciparum luciferase growth in erythrocytes, 48 h; Potency, µM (doses to about 28.7 µM), without a hit: at the highest dose activity change, negative = inhibition, most hits filed as inhibitors; further: potency means the concentration at half of the fitted maximal effect
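Compounds are pin-transferred into medium, infected erythrocytes (2% hematocrit, 0.1% parasitemia final) are added, and plates sit one parasite generation at 37 C in 5% CO2. Detection reagent is then added and luminescence measured.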
Lassa entry inh – blocks Lassa virus binding to or entry into cells. Lassa virus pseudotype entry inhibition, cell reporter. Potency, µM (top dose mostly 37.9 µM), for the others: at the highest dose activity change, negative = inhibition, hits mostly inhibitors. 1.2% of 300,000 active. AID 540256; calls by dose curve; tested in HEK293 cells; further: potency means the concentration at half of the fitted maximal effect; nearly all actives have a fitted effect of over 50% in size
Pf growth 96h – P. falciparum growth inhibition at 96 hour, primary screen for plastid delayed-death inhibitors; P. falciparum luciferase reporter growth, 96 h; Potency, µM (highest dose often 28.7 µM), inactives show at the top dose activity change, negative = inhibition, most hits filed as inhibitors; 6.9% of 320,000 active; AID 504834; further: potency means the concentration at half of the fitted maximal effect
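Plates of compound plus infected erythrocytes (2% hematocrit, 0.05% parasitemia final) incubate 96 hours, 37 C, 5% CO2. Detection reagent added; reduced luminescence from the parasites' luciferase reporter flags inhibition.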
HCV inh – HCV inhibition; Huh7.5.1 HCVcc-Cre infection, luciferase reporter, 44 h; Potency, µM (doses to about 41.8 µM), without a hit: at the highest dose activity change, negative = inhibition, actives largely listed as inhibitors; 3.4% of 340,000 active; further: potency means the concentration at half of the fitted maximal effect
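Cells (1,000/well) were plated 4 h before compound, then infected with HCVcc-Cre virus (~0.5 moi). After 44 h further culture, infection was read as luciferase luminescence following a 15 min substrate incubation at room temperature.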
Marburg entry inh – Marburg virus entry inhibition; Marburg virus pseudotyped entry inhibition, cell reporter; Potency, µM (titrated, usually from 37.8 µM), for inactives: top-dose activity change, negative = inhibition, usual class: inhibitors; 1.8% of 300,000 active; calls by dose curve; tested in HEK293 cells; further: potency means the concentration at half of the fitted maximal effect
HCMV inh – inhibitors of human cytomegalovirus | HFF cells, HCMV-luciferase reporter, 72 h; active compounds read low | 4.5% of 410,000 active | activity change, negative = inhibition, % at 57.5 µM; in the data active means activity change below about -60%; inconclusive means no clear call, values can overlap the other calls; inactive means above about -39%
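Luciferase read-out from HCMV-luciferase-infected HFFs (MOI 1 PFU/cell) 72 h post infection at 37C; compounds added after 16 h cell attachment; activity normalized between buffer-only basal and Salinomycin (10uM) inhibitor controls.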
* = called active by the depositor; u = inconclusive; x = no result given; [ ] = another dose, or the depositor's remark. Unless noted, the call rests on the fitted dose curve; in most records, active means well fitted inhibition curve with a large enough effect; inconclusive means small, poorly fitted or top-dose-only effect, or another doubt; inactive means no such curve, though single readings can be large or run the other way. On the % scale 0 is the no-effect control and ±100 the full control effect.

SMILES	Pf growth 48h	Lassa entry inh	Pf growth 96h	HCV inh	Marburg entry inh	HCMV inh
Cc1ccc(-n2c(O)c(C=Nc3cc(C)on3)c3ccccc3c2=O)c(C)c1	-21%	u	u	u	u	-40
CCOc1ccccc1N(CC)C(=O)Cn1ncc2c([nH]c3ccccc32)c1=O	x	u	x	x	x	-10
CCOC(=O)C1CC2=C(CCCC2=O)N(Cc2ccccc2)C1=O (stereo not drawn)	x	x	x	-9%[8.37 µM]	x	-8
CCN(CC)C(=O)C1=C(C)N(CCCN2CCCC2=O)C(=O)C(CC(=O)NC(c2ccccc2)c2ccccc2)C1 (stereo not drawn)	x	x	x	x	x	11
Cc1ccc(NC(=O)c2ccc(Nc3ccccc3F)nc2)cc1	68%	-1%	5.9µM*	u	42%	6
NC(=O)c1ccc[n+](CC(=O)c2ccccc2)c1	53%	10%[46.1 µM]	-2%	0.56µM*	u	-6
CCOC(=O)c1ccc(N2C(=O)c3[nH]nc(-c4ccc(C)cc4)c3C2c2cccc(F)c2)cc1 (stereo not drawn)	x	u	x	x	u	-99*
Cc1ccc(-n2nc3c(N4CCC(C(=O)N5CCCCCC5)CC4)nnc(C)c3c2C)cc1	u	x	12µM*	-26%	x	x
Cc1cc(C(=O)O/N=C(\N)c2ccc(C(C)(C)C)cc2)no1	362%	x	463%	-26%	x	-69*
Cc1nnc(NC(=O)CCS(=O)(=O)c2ccccc2)s1	u	u	10%	-23%	-22%[46.1 µM]	120
O=C(NCc1cccc(C(F)(F)F)c1)c1cc(-c2ccccc2)nn1CC1CC(c2cccnc2)=NO1 (stereo not drawn)	x	x	x	-22%	x	-1
COC(=O)C1=C(c2ccccc2)C[C@@H]2CC[C@H]1N2C(=O)NC1CCCCC1	x	x	x	-20%	x	-9
CCOC1=C2[C@@H](CN(S(=O)(=O)c3ccccc3C)[C@H]2c2ccc(Cl)cc2)[C@H]2C(=O)NC(=O)[C@H]2C1	x	x	x	x	x	-76*
COc1ccc(-n2c(=O)c(CCC(=O)N(C)Cc3ccccc3C)nc3ccccc32)cc1	10µM*	x	8.3µM*	u	0%	-31
O=C(NNC1OC(CO)C(O)C(O)C1O)c1cccnc1 (stereo not drawn)	28%	8%	u	-1%	-2%[14.2 µM]	-62*
COc1cccc(-c2nc(-c3ccc(NC(=O)Cc4ccccc4OC)cc3)no2)c1	u	-9%	22%	6.3µM*	-4%	x
CCC(C)NC(=O)c1c(C)oc2nc(C)nc(N3CCOCC3)c12 (stereo not drawn)	x	11%[46.1 µM]	x	x	x	6
CN(C)CCCN(C(=O)c1cc2cc([N+](=O)[O-])ccc2s1)c1nc2cc3c(cc2s1)OCCO3	u	u	u	u	u	-98*
O=C(NCCc1ccccc1)c1ccc(Cn2c(SCc3cccc(F)c3)nc3cccnc32)cc1	9.3µM*	u	3.3µM*	x	x	-38
CCOCCn1c(C)c(C(=O)OCC)c2cc(O)c3ccccc3c21	2.3µM*	-15%	3.7µM*	-13%	u	1
Oc1[nH]c2ccc(Br)cc2c1N=NC(=S)N1CCOCC1	0.83µM*	x	0.41µM*	11µM*	x	-100*
CCc1ccc2c(c1)c1nnc(NN)nc1n2CC	u	u	u	u	u	-9
COc1ccc(Cc2nc3ccc(C(=O)N4CCCC4)cc3o2)cc1OC	u	u	0%	u	u	0
Cc1ccc2nc(N3CCC(C(=O)NC4CCCCC4)CC3)sc2c1	-15%	x	u	u	x	-14
CCOc1nc(-c2ccccc2)ncc1Oc1ccccc1	x	24%	x	u	0%[14.2 µM]	84
SMILES	Pf growth 48h	Lassa entry inh	Pf growth 96h	HCV inh	Marburg entry inh	HCMV inh
CCOc1ccc(Cn2c(=O)sc3ccccc32)cc1OC	53%	x	u	10µM*	x	u
CC(C)C(=O)NNC(=O)CSc1ncnc2c1cnn2-c1ccccc1Cl	2%[0.00184 µM]	x	-22%	15%	x	-65*
C[C@@H]1C[C@H]2[C@H]3C[C@@H](F)C4=CC(=O)C=C[C@]4(C)[C@@]3(Cl)[C@@H](O)C[C@@]2(C)[C@@H]1C(=O)COC(=O)C(C)(C)C	4.8µM*	x	4.8µM*	x	x	x
CC12CCC3C(CCC4(O)CC(O)CCC34C=NO)C1(O)CCC2C1=COC(=O)C1 (stereo not drawn)	x	0.25µM*	x	2µM*	0.18µM*	-98*
Cc1nc(Nc2ccc(Cl)cc2Cl)sc1C(=O)Nc1ccccc1	u	-15%	12µM*	10µM*	u	-14
COc1ccc(CCNC2CC(=O)N(CCc3ccc(OC)c(OC)c3)C2=O)cc1 (stereo not drawn)	x	4%	4.7µM*	-12%	2%	-29
COc1cc(C2CC(=O)Oc3c(C(CCN4CCN(c5ccccc5)CC4)c4ccc(N(C)C)cc4)c(OC)cc(OC)c32)cc(OC)c1OC (stereo not drawn)	4.1µM*	x	4.1µM*	-6%	x	10
O=C(NNc1c2ccccc2nc2ccccc12)C12CC3CC(CC(C3)C1)C2	u	-3%	13µM*	8%	-1%[46.1 µM]	-32
O=C(Oc1c(CN2CCOCC2)cc(Cl)c2cccnc12)c1ccccc1Br	1.9µM*	x	10µM*	u	x	-67*
COc1ccc(NC(=O)[C@@H]2[C@@H]3C(=O)N(C4CCCCC4)C(=O)[C@@H]3C3c4ccccc4C=CN32)cc1 (stereo partly drawn)	7.4µM*	5%	15µM*	-10%	-21%	25
C=CCc1ccc(OCCCCNC2CCCC2)c(OC)c1	-19%	u	22%	10µM*	u	u
Cc1ccc(Oc2ncccc2NC(=O)CC2(CC(=O)O)CCCC2)c2c1CCC2	u	17%	-1%	12%	-12%[14.2 µM]	20
CCOc1ccc(NC(=O)CCc2c(C)nc3nc(C)nn3c2C)cc1	x	13%[46.1 µM]	x	x	17%[46.1 µM]	-5
COc1cc(Cl)c(C)cc1NC(=O)c1ccc2c(SCC(=O)O)c3c(nc2c1)CCCC3	u	4%	32%	-3%	-2%[46.1 µM]	8
CC(/C=N/c1ccccn1)=N\c1ccccn1	x	x	x	x	x	-20
Cc1cccc(NS(=O)(=O)c2ccc(C)c(C(=O)NCC(c3ccco3)N3CCCCC3)c2)c1 (stereo not drawn)	13µM*	-26%	u	u	u	-29
Cc1ccc(Nc2c(-c3ccc(N(C)C)cc3)nc3ccccn23)cc1	x	10%[46.1 µM]	x	x	u	79
COc1ccc(Nc2ccccc2N)cc1	u	-12%	u	u	u	u
COc1ccc2c(c1)C(CC(C)=O)N(c1ccc(-c3cccs3)cc1)C(c1ccsc1)=C2 (stereo not drawn)	x	x	x	x	x	-90*
COc1ccc(CCC(=O)N2c3ccccc3N=C(c3ccc(C(F)(F)F)cc3)C2C(=O)NC(C)C)cc1 (stereo not drawn)	x	x	x	x	x	3
